The nature of assay [1]: antimalarial activity against Dd2 strain (AID 2302;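 active = growth inhibition above 50% at the single 2 µM test dose, taken to imply half-maximal potency below 2 µM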;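 note: 0% = DMSO untreated growth and 100% = chloroquine plus artemisinin killed control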). The settings on record: P. falciparum Dd2 in RBCs, LDH growth readout, 72 h; at 2 µM; hits give high values.
The nature of assay [2]: HepG2 cytotoxicity, primary screen, cytotoxicity control for P. falciparum antimalarial project, cell-based, ATP luminescence (AID 2303;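 active = inhibition above 50%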;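 note: 0% = DMSO wells and 100% = digitonin-killed cells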). The conditions noted are these: HepG2 viability, 24-48 h, at 10 µM, hits give high values.
Assay [3] has as its target L-lactate dehydrogenase (Plasmodium falciparum (isolate CDC / Honduras)) (UniProt Q27743). Put plainly: PfLDH activity inhibition – cell lysate, 3D7 strain, counter-screen for P. falciparum growth inhibition project (AID 2304).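 Note: 0% = vehicle and 100% = reference inhibitor.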 The conditions noted are these: P. falciparum 3D7 crude extract, LDH APAD/NBT absorbance; at 2 µM; hits give high values. Background: A counterscreen serves to expose hits that act by an unwanted route or on another target.

A short description of assay [4]: inhibition of 3D7 malaria parasite growth – strain 3D7 (AID 2306).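 Note: 0% = DMSO wells and 100% = chloroquine plus artemisinin control wells.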 The conditions noted are these: P. falciparum 3D7 erythrocytic growth, LDH absorbance, 72 h; at 2 µM; hits give high values.
In assay [5] the target is Calcium-dependent protein kinase 1 (Plasmodium falciparum (isolate 3D7)) (UniProt P62344). The assay can be described thus: PfCDPK1 kinase inhibitors, biochemical, TCAMS library (AID 1159585; cut-off not given, nearly all actives have IC50 up to about 0.98 µM;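 note: inhibitors leave more ATP so luminescence rises with inhibition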). The settings on record: recombinant PfCDPK1, Kinase-Glo ATP depletion luminescence. In general terms: In Kinase-Glo more light means more ATP remaining.
Chain of Calcium-dependent protein kinase 1 (Plasmodium falciparum (isolate 3D7)) (P62344 whole entry, looked up): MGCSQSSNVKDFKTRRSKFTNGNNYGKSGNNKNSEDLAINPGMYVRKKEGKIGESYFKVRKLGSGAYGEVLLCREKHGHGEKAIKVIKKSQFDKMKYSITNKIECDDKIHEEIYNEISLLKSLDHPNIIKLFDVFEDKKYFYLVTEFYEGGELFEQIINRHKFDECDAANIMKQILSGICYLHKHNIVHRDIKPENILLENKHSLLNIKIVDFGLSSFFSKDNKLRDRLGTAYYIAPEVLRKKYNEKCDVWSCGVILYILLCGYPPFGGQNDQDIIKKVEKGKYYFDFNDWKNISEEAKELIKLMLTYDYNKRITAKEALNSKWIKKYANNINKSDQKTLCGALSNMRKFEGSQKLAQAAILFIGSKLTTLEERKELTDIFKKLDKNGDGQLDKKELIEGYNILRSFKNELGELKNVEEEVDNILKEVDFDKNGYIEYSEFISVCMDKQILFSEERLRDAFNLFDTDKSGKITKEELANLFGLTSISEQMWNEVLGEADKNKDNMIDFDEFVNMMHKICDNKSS
In assay [6] the target is Plasmodium falciparum protein kinase 6 (PK6, PF3D7_1337100) (UniProt Q8IDW1). Put plainly: PfPK6 kinase inhibitors, biochemical, TCAMS library (AID 1159586). The conditions noted are these: recombinant PfPK6, Kinase-Glo ATP depletion luminescence.
Chain of Plasmodium falciparum protein kinase 6 (PK6, PF3D7_1337100) (Q8IDW1 1-305): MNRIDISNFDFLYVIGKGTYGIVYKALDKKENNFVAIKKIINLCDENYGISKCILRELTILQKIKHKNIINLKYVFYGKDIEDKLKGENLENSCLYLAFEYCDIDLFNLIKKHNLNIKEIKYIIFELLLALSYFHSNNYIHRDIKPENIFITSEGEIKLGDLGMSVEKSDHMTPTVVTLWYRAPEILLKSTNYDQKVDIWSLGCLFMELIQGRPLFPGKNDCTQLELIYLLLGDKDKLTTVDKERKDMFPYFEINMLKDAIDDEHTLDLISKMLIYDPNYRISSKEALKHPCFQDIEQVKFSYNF
The target in assay [7] is Protein kinase 7 (PK7), Plasmodium falciparum 3D7 (PF3D7_0213400) (UniProt Q7YTF7). The assay can be described thus: inhibition of Plasmodium PK7 catalytic activity – biochemical, TCAMS antimalarial set, Kinase-Glo luminescence (AID 1159587). The settings on record: recombinant PfPK7, Kinase-Glo ATP depletion luminescence.
Chain of Protein kinase 7 (PK7), Plasmodium falciparum 3D7 (PF3D7_0213400) (Q7YTF7 1-343): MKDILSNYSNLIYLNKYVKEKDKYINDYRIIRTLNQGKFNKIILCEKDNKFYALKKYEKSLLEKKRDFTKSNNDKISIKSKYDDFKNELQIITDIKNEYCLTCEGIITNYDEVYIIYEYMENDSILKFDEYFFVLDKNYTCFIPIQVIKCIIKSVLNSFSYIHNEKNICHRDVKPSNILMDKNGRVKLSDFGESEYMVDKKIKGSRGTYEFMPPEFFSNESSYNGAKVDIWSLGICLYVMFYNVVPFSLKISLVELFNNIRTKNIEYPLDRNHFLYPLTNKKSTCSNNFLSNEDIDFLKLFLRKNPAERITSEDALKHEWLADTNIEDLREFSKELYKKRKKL
The target of assay [8] is Calcium-dependent protein kinase 4 (Plasmodium falciparum (isolate 3D7)) (UniProt Q8IBS5). Put plainly: PfCDPK4 kinase inhibitors, biochemical, TCAMS library (AID 1159588; cut-off not given, nearly all actives have IC50 up to about 0.91 µM). The conditions noted are these: recombinant PfCDPK4, Kinase-Glo ATP depletion luminescence.
Chain of Calcium-dependent protein kinase 4 (Plasmodium falciparum (isolate 3D7)) (Q8IBS5 whole entry, looked up): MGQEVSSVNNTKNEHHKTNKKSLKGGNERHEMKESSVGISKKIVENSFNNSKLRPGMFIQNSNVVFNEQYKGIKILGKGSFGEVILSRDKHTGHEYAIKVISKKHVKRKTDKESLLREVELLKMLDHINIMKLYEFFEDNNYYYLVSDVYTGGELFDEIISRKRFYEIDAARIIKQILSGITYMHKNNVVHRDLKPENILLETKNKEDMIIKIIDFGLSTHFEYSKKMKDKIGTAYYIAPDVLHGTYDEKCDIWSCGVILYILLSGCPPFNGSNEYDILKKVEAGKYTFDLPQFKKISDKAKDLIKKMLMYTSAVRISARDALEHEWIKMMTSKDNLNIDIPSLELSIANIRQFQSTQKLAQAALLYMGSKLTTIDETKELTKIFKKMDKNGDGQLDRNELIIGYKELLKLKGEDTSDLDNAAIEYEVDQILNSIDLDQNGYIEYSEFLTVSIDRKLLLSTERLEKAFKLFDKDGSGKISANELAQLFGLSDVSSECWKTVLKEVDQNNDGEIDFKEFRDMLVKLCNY

Values without a mark were called inactive. For part of these data: Measured potencies and affinities stand elsewhere. Active and inactive are the calls of the source. Unless noted, the rule behind the calls is not given here.

Chain of L-lactate dehydrogenase (Plasmodium falciparum (isolate CDC / Honduras)) (Q27743 whole entry, looked up): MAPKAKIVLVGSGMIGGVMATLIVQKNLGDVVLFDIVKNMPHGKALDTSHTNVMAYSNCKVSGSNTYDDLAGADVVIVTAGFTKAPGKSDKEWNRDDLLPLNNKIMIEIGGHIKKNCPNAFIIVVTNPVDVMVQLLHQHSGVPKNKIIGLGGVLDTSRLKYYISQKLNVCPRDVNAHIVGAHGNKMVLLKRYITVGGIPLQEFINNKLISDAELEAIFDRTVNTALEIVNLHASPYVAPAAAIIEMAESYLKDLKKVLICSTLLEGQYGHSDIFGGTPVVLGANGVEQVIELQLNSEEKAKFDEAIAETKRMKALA

Usually inhibition stands for the drop in the measured response relative to a control, in per cent. With `O=C(c1cc(-c2ccccc2)n[nH]1)N1CCN(S(=O)(=O)c2ccc(Cl)s2)CC1`, the growth inhibition was 81% (active) in assay [1] and 88% (active) in assay [4]. Besides, the values for the inhibition in assay [2] and in assay [3] were 9% and 1%, respectively. The result in assay [5], in assay [6], in assay [7] and in assay [8] was inactive.
As for `CCc1c(CCNC/C=C/C=C/CNCCc2ccc(OC)c(OC)c2CC)ccc(OC)c1OC`, the results for the growth inhibition in assay [1] and in assay [4] were 99% (active) and 100% (active), respectively. For the same compound, the results for the inhibition in assay [2] and in assay [3] were 75% (active) and 3%, respectively. For the same compound, the result in assay [5], in assay [6], in assay [7] and in assay [8] was inactive.
In the case of `CCOc1ccc2nc(C)cc(NN=Cc3ccncc3)c2c1`, the growth inhibition in assay [1] is 78% (active); in assay [4] it was 99% (active). For the same compound, the inhibition in assay [2] was 8%; in assay [3] it was 0%. The outcome in assay [5], in assay [6], in assay [7] and in assay [8] was inactive.
As to `O=C(NCCc1ccccc1F)c1cc(Br)cc(N2CCN(c3ccncc3)CC2)c1`, the results for the growth inhibition in assay [1] and in assay [4] were 67% (active) and 97% (active), respectively. In addition, the figures for the inhibition in assay [2] and in assay [3] were 29% and -2%, respectively. The outcome in assay [5], in assay [6], in assay [7] and in assay [8] was inactive.
With `O=C(Nc1ccsc1)Nc1cccc(-c2cccc(-c3nc4ccc(F)cc4[nH]3)c2)c1`, the results for the growth inhibition in assay [1] and in assay [4] were 41% and 100% (active), respectively. Further, the inhibition in assay [2] is 46%; in assay [3] it was 2%. Moreover, the outcome in assay [5], in assay [6], in assay [7] and in assay [8] was inactive.
With `CCc1cn2c3c(cc(C(=O)N[C@@H](Cc4ccccc4)[C@H](O)CNC4CCOCC4)cc13)N(C)S(=O)(=O)C2`, the growth inhibition in assay [1] is 98% (active); in assay [4], 99% (active). Moreover, the results for the inhibition in assay [2] and in assay [3] were 13% and -1%, respectively. The outcome in assay [5], in assay [6], in assay [7] and in assay [8] was inactive.
Turning to `c1ccc(C23N=C(Nc4nc5ccccc5[nH]4)NC2(c2ccccc2)NC(Nc2nc4ccccc4[nH]2)=N3)cc1` (stereo not drawn), the growth inhibition is 89% (active) in assay [1] and 97% (active) in assay [4]. The figures for the inhibition in assay [2] and in assay [3] were 2% and 3%, respectively. Besides, the outcome in assay [5], in assay [6], in assay [7] and in assay [8] was inactive.
As to `Cc1nc(NCc2ccccc2)cc(NCC(O)c2ccc(O)cc2)n1` (stereo not drawn), the growth inhibition in assay [1] was 10%; in assay [4], 85% (active). Besides, the inhibition in assay [2] is 5%; in assay [3] it was -2%. The outcome in assay [5], in assay [6], in assay [7] and in assay [8] was inactive.
For the compound `CN(C)CCCOC(=O)c1cc2cc(-c3ccccc3)ccc2n1S(=O)(=O)Cc1ccccc1`, the results for the growth inhibition in assay [1] and in assay [4] were 70% (active) and 101% (active), respectively. Moreover, the inhibition in assay [2] is 13%; in assay [3], -5%. Besides, the outcome in assay [5], in assay [6], in assay [7] and in assay [8] was inactive.
For the compound `CC(C)c1cc2c(cc1O)C(Cc1ccccc1Cl)N(C)CC2` (stereo not drawn), the growth inhibition was 33% in assay [1] and 97% (active) in assay [4]. Also, the inhibition in assay [2] is -7%; in assay [3], -4%. Besides, the outcome in assay [5], in assay [6], in assay [7] and in assay [8] was inactive.
With `O=[N+]([O-])c1cccc(CNC2CCN(Cc3ccc(-c4ccccc4)cc3)CC2)c1`, the growth inhibition was 96% (active) in assay [1] and 100% (active) in assay [4]. In addition, the results for the inhibition in assay [2] and in assay [3] were 25% and 1%, respectively. Also, the result in assay [5], in assay [6], in assay [7] and in assay [8] was inactive.
For `O=S(=O)(NCCN1CCCC1)c1cccc(-c2cccc(CNCCc3cccs3)c2)c1`, the growth inhibition in assay [1] is 45%; in assay [4] it was 102% (active). Besides, the inhibition is 30% in assay [2] and 0% in assay [3]. Also, the outcome in assay [5], in assay [6], in assay [7] and in assay [8] was inactive.
Regarding `Cc1ccc(CN2CCCN(Cc3cccc(NC(=O)c4ccc(-c5ccccc5)cc4)c3)CC2)cc1C`, the growth inhibition in assay [1] was 19%; in assay [4], 84% (active). For the same compound, the inhibition in assay [2] was 43%; in assay [3], -4%. In addition, the result in assay [5], in assay [6], in assay [7] and in assay [8] was inactive.
In the case of `NC1(C(=O)O)Cc2ccc(Cl)cc2C1` (stereo not drawn), the growth inhibition was 1% in assay [1] and 93% (active) in assay [4]. Further, the inhibition in assay [2] was 0%; in assay [3], -3%. Also, the result in assay [5], in assay [6], in assay [7] and in assay [8] was inactive.
Take `CCN(CCCN1CCCCC1)c1cc(C)nc(Nc2ccc3c(c2)CCC3)n1`: the growth inhibition in assay [1] is 93% (active); in assay [4], 100% (active). In addition, the inhibition in assay [2] is 32%; in assay [3] it was 5%. Further, the result in assay [5], in assay [6], in assay [7] and in assay [8] was inactive.
Turning to `Cc1ccc(NC(=O)Nc2ccccc2F)cc1-c1ccc(C(=O)Nc2ccncc2)cc1`, the growth inhibition in assay [1] was 54% (active); in assay [4], 99% (active). For the same compound, the inhibition was 36% in assay [2] and 3% in assay [3]. The outcome in assay [5], in assay [6], in assay [7] and in assay [8] was inactive.
Turning to `O=C(CSc1nc2ccc([N+](=O)[O-])cc2s1)Nc1ccccc1-c1ccccc1`, the growth inhibition in assay [1] is 49%; in assay [4] it was 80% (active). The inhibition in assay [2] was -1%; in assay [3], 0%. In addition, the outcome in assay [5], in assay [6], in assay [7] and in assay [8] was inactive.
As for `COc1ccc(CN(C)Cc2ccc(NC(=O)c3cccc4c(=O)c5cccc(C)c5[nH]c34)cc2)cc1OC`, the growth inhibition in assay [1] is 22%; in assay [4] it was 92% (active). Besides, the inhibition in assay [2] is 7%; in assay [3], -2%. The outcome in assay [5], in assay [6], in assay [7] and in assay [8] was inactive.
Regarding `Fc1ccc2nc(-c3cccc(-c4ccc(CNCc5cnn(-c6ccccc6)n5)cc4)c3)[nH]c2c1`, the growth inhibition in assay [1] is 22%; in assay [4], 98% (active). Further, the inhibition is 18% in assay [2] and -3% in assay [3]. The result in assay [5], in assay [6], in assay [7] and in assay [8] was inactive.
Turning to `C[C@@H](N=C(Nc1ccc(-c2ccccc2)cc1)Nc1ccc(C#N)cc1O)c1ccc(Br)cc1`, the growth inhibition in assay [1] was 95% (active); in assay [4], 99% (active). Besides, the inhibition was 9% in assay [2] and 2% in assay [3]. Also, the result in assay [5], in assay [6], in assay [7] and in assay [8] was inactive.
Regarding `Cc1cc(OCCCN2CCC(NS(=O)(=O)c3ccc(C(F)(F)F)cc3)CC2)c2ccccc2n1`, the growth inhibition in assay [1] was 24%; in assay [4] it was 95% (active). Further, the inhibition in assay [2] was 12%; in assay [3], 1%. For the same compound, the outcome in assay [5], in assay [6], in assay [7] and in assay [8] was inactive.

Values taken from PubChem BioAssay.
